# Reference: PubChem BioAssay (Tox21)
# Several values for one entry are separate records, joined by “and”; a condition that tells them apart may be missing. Equal entries are not always repeated. Results filed as inconclusive are left out. Where a call stands in place of a potency, no number is given. Some compounds were tested as several samples or in several runs, with calls that do not always agree. Activity calls are given as the source filed them. Calls come from the whole dose curve; as a rule, active = well fitted curve in the direction sought with a large enough effect in the repeat runs; inconclusive = weak or mixed curves; inactive = no such curve, though single readings can be large; an effect the other way counts as inactive or inconclusive.
# Columns and labels:
# [1] = A CellTox Green Cytotoxicity Assay to monitor cytotoxicity in HEK293 cells - 40 hour (AID 1224871); details: CellTox Green fluorescence; series mostly up to 76.8 µM; note: nearly all actives have a fitted effect of over 45% in size
# Summary of the method: (§1)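 Cytotoxicity was tracked continuously in HEK293 cells by a DNA-binding dye excluded from viable cells. Compounds were transferred in DMSO 5 h after seeding; fluorescence was recorded at intervals up to 40 h.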
# [2] = qHTS RealTime-Glo MT Cell Viability Assay in HEK293 cells - 16 hour (AID 1224872); details: RealTime-Glo luminescence; series mostly up to 76.8 µM; note: nearly all actives have a fitted effect of over 50% in size
# Summary of the method: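 Quantitative high-throughput screen of the Tox21 10K library in HEK293: cells and RealTime-Glo reagents plated together, compound added at 5 h, luminescence monitored through 40 h at 37 C.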
# [3] = qHTS RealTime-Glo MT Cell Viability Assay in HepG2 cells - 8 hour (AID 1224873); details: RealTime-Glo luminescence; series mostly up to 76.8 µM; note: nearly all actives have a fitted effect of over 55% in size
# Summary of the method: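 HepG2 cells mixed with RealTime-Glo MT reagents (NanoLuc plus cell-permeant prosubstrate) were seeded at 600 cells/well, incubated 5 h at 37 C/5% CO2, then pinned with compounds in DMSO; nonlytic luminescence tracked viability during 40 h treatment.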
# [4] = qHTS RealTime-Glo MT Cell Viability Assay in HEK293 cells - 40 hour (AID 1224874); details: RealTime-Glo luminescence; max response: stronger effect = lower value; note: nearly all actives have a fitted effect of over 50% in size
# Summary of the method: (§2)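 Nonlytic bioluminescent viability monitoring. HEK293 at 600 cells/well with reagent; 5 h settle; compound transfer by pintool; plates held at 37 C and read at set time points.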
# [5] = A CellTox Green Cytotoxicity Assay to monitor cytotoxicity in HEK293 cells - 24 hour (AID 1224875); details: CellTox Green fluorescence; series mostly up to 76.8 µM; note: nearly all actives have a fitted effect of over 45% in size
# Summary of the method: as §1
# [6] = qHTS RealTime-Glo MT Cell Viability Assay in HepG2 cells - 32 hour (AID 1224877); details: RealTime-Glo luminescence; series mostly up to 76.8 µM; note: nearly all actives have a fitted effect of over 55% in size
# Summary of the method: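 Compound treatment began 5 h after plating HepG2 cells (600/well) with NanoLuc luciferase and prosubstrate. Plates stayed at 37 C for 40 h; luminescence was captured at six time points, 0 h through 40 h.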
# [7] = qHTS RealTime-Glo MT Cell Viability Assay in HEK293 cells - 0 hour (AID 1224880); details: RealTime-Glo luminescence; series mostly up to 76.8 µM; note: nearly all actives have a fitted effect of over 45% in size
# Summary of the method: as §2
# [8] = A CellTox Green Cytotoxicity Assay to monitor cytotoxicity in HepG2 cells - 24 hour (AID 1224878); details: CellTox Green fluorescence; series mostly up to 76.8 µM; note: nearly all actives have a fitted effect of over 45% in size
# Summary of the method: (§3)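 Real-time, homogeneous cytotoxicity readout: dead-cell DNA staining by CellTox Green in HepG2 monolayers, fluorescence measured at timed intervals up to 40 h of continuous compound exposure.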
# [9] = A CellTox Green Cytotoxicity Assay to monitor cytotoxicity in HepG2 cells - 40 hour (AID 1224879); details: CellTox Green fluorescence; series mostly up to 76.8 µM; note: nearly all actives have a fitted effect of over 40% in size
# Summary of the method: as §3
# [10] = A CellTox Green Cytotoxicity Assay to monitor cytotoxicity in HepG2 cells - 16 hour (AID 1224876); details: CellTox Green fluorescence; series mostly up to 76.8 µM; note: nearly all actives have a fitted effect of over 45% in size
# Summary of the method: as §3
# Potency is the fitted concentration of half-maximal effect.
Compound,Potency [1],Potency [2],Potency [3],max response [4],Potency [5],Potency [6],Potency [7],Potency [8],Potency [9],Potency [10],Potency [4]
COC(=O)C(C)N(C(=O)c1ccco1)c1c(C)cccc1C (stereo unspecified),inactive,inactive,inactive,-12.7% (inactive),inactive,inactive,inactive,–,–,–,–
N#Cc1c2ccccc2cc2ccccc12,inactive,inactive,inactive,-9.07% (inactive),inactive,inactive,inactive,inactive,–,–,–
Nc1ccc(Cl)cc1C(=O)c1ccccc1F,inactive,inactive,inactive,-9.35% (inactive),inactive,inactive,inactive,–,–,–,–
O=[N+]([O-])c1cccc2cccc([N+](=O)[O-])c12,inactive,inactive,inactive,-12.3% (inactive),inactive,inactive,inactive,inactive,inactive,–,–
CC(C)=CC1C(C(=O)OC(C#N)c2cccc(Oc3ccccc3)c2)C1(C)C (stereo unspecified),inactive,inactive,inactive,-3.44% (inactive),–,inactive,inactive,–,–,inactive,–
O=[N+]([O-])c1cc(C(F)(F)F)c(Cl)c([N+](=O)[O-])c1Nc1ncc(C(F)(F)F)cc1Cl,24.5 µM (active),2.75 µM (active),24.5 µM (active),–,38.9 µM (active),17.4 µM (active),inactive,12.3 µM (active),–,–,1.55 µM (active)
O=Cc1ccccc1,inactive,inactive,inactive,19.9% (inactive),inactive,–,inactive,inactive,inactive,–,–
COP(=O)(OC)Oc1ccc([N+](=O)[O-])cc1,inactive,inactive,inactive,-20.5% (inactive),–,inactive,inactive,–,inactive,inactive,–
CCCCCCC[CH2][Sn]([Cl])([Cl])[CH2]CCCCCCC,inactive,inactive,inactive,-19.1% (inactive),–,inactive,inactive,–,inactive,inactive,–
Cc1ccc(C)c2ccccc12,38.9 µM (active),inactive,inactive,-14.8% (inactive),–,inactive,inactive,inactive,inactive,inactive,–
COc1c2c(cc3c1OCO3)CCN(C)C2,inactive,inactive,inactive,-9.04% (inactive),inactive,inactive,inactive,inactive,inactive,–,–
BrCCCBr,inactive,inactive,inactive,6.85% (inactive),inactive,–,inactive,inactive,–,inactive,–
CCCCCCCCCCCCCCn1cc[n+](C)c1,39 µM (active) and 38.5 µM (active) and inactive,55 µM (active) and 24.3 µM (active),49.1 µM (active) and inactive,–,–,21.9 µM (active) and 38.5 µM (active) and inactive,inactive,24.6 µM (active) and 38.5 µM (active) and inactive,19.5 µM (active) and 21.6 µM (active) and inactive,34.7 µM (active) and 43.2 µM (active) and inactive,2.76 µM (active) and 1.93 µM (active)
COc1cnc(OC)n2nc(NS(=O)(=O)c3c(OCC(F)F)cccc3C(F)(F)F)nc12,inactive,inactive,inactive,16.5% (inactive),–,inactive,inactive,inactive,–,inactive,–
COC(=O)/C=C(\C)OP(=O)(OC)OC,inactive,inactive,inactive,-4% (inactive),inactive,inactive,inactive,–,inactive,–,–
O=C1C(Cl)=C(Cl)C(=O)C(Cl)=C1Cl,17.3 µM (active) and 19.5 µM (active),27.4 µM (active),43.5 µM (active) and 21.9 µM (active),–,–,–,3.08 µM (active) and 9.77 µM (active),24.5 µM (active) and 17.4 µM (active),21.8 µM (active) and 17.4 µM (active),48.8 µM (active) and 19.5 µM (active),21.8 µM (active) and 21.9 µM (active)
C=Cc1cccc(CCl)c1,inactive,inactive,inactive,4.68% (inactive),inactive,–,inactive,inactive,inactive,inactive,–
S=C=Nc1ccccc1,inactive,inactive,inactive,-7.14% (inactive),–,inactive,inactive,inactive,–,inactive,–
ClCBr,inactive,inactive,inactive,7.13% (inactive),inactive,–,inactive,inactive,inactive,inactive,–
c1csc(-c2ccc(-c3cccs3)s2)c1,inactive,inactive,inactive,-2.2% (inactive),–,inactive,inactive,inactive,inactive,inactive,–
Fc1ccc(C(OCCN2CCN(CCCc3ccccc3)CC2)c2ccc(F)cc2)cc1,21.3 µM (active),8.49 µM (active),23.9 µM (active),–,–,23.9 µM (active),inactive,23.9 µM (active),–,23.9 µM (active),9.52 µM (active)
C=CC(=C)C,inactive,inactive,inactive,8.63% (inactive),–,inactive,inactive,–,inactive,inactive,–
NC(=O)C(Cl)Cl,inactive,inactive,inactive,3.34% (inactive),–,inactive,inactive,inactive,inactive,inactive,–

Compound,Potency [1],Potency [2],Potency [3],max response [4],Potency [5],Potency [6],Potency [7],Potency [8],Potency [9],Potency [10],Potency [4]
[O]=[Cr](=[O])([OH])[O][Cr](=[O])(=[O])[OH],inactive,7.83 µM (active) and 21.8 µM (active),inactive,–,inactive,–,inactive,–,9.86 µM (active) and 12.3 µM (active),–,3.5 µM (active) and 2.18 µM (active)
Nc1nc(N)c(N)c(N)n1,49.2 µM (active),inactive,inactive,10.2% (inactive),49.2 µM (active),–,inactive,–,55.2 µM (active),–,–
CC(=O)[O-].CC(=O)[O-].O.O.[Zn+2],inactive,inactive,inactive,-2.4% (inactive),inactive,–,inactive,inactive,–,inactive,–
N#CSCc1ccccc1,inactive,inactive,inactive,-24.3% (inactive),inactive,inactive,inactive,inactive,inactive,–,–
CC(C)C(Br)C(=O)NC(N)=O (stereo unspecified),inactive,inactive,inactive,7.13% (inactive),inactive,inactive,inactive,inactive,inactive,–,–
CCCCCON=O,inactive,inactive,inactive,1.89% (inactive),–,inactive,inactive,inactive,inactive,inactive,–
[Cl-].[Cl-].[Cl-].[Yb+3],inactive,inactive,inactive,28.3% (inactive),–,inactive,inactive,inactive,inactive,inactive,–
O=C(N[C@H]1N=C(c2ccccc2F)c2cccc3c2N(CC3)C1=O)c1cc2ccccc2[nH]1,inactive,inactive,inactive,-4.67% (inactive),inactive,inactive,inactive,inactive,inactive,–,–
O=P(Cl)(Cl)Cl,inactive,inactive,inactive,0.904% (inactive),inactive,–,inactive,inactive,inactive,–,–
CC[N+]1(CC)CCC(OC(=O)C(O)(c2ccccc2)c2ccccc2)C1 (stereo unspecified),inactive,inactive,inactive,2.71% (inactive),–,inactive,inactive,inactive,inactive,inactive,–
Cc1nn(-c2cc(NS(C)(=O)=O)c(Cl)cc2Cl)c(=O)n1C(F)F,inactive,inactive,inactive,1.81% (inactive),–,inactive,inactive,inactive,inactive,inactive,–
CC(Cc1ccccc1)N(C)Cc1ccco1 (stereo unspecified),inactive,inactive,inactive,0.354% (inactive),inactive,–,inactive,inactive,–,inactive,–
Cc1cnc2c(C(=O)O)c(Cl)ccc2c1,inactive,inactive,inactive,3.08% (inactive),–,inactive,inactive,inactive,–,inactive,–
O=[N+]([O-])c1ccc(Cl)c(Cl)c1Cl,34.2 µM (active),inactive,inactive,-8.94% (inactive),–,–,inactive,inactive,inactive,inactive,–
O=C(O)CCCCCCNC1c2ccccc2CCc2ccccc21,inactive,inactive,inactive,11.4% (inactive),inactive,inactive,inactive,inactive,inactive,–,–
CC1CN1 (stereo unspecified),inactive,inactive,–,6.11% (inactive),inactive,inactive,inactive,inactive,inactive,–,–
O.O.O.O.O.O.O.O=S(=O)([O-])[O-].[Co+2],inactive,inactive,–,0.267% (inactive),inactive,inactive,inactive,inactive,inactive,inactive,–
C[C@H]1[C@H](c2ccc(Cl)cc2)SC(=O)N1C(=O)NC1CCCCC1,inactive,38.9 µM (active),–,–,inactive,inactive,inactive,–,inactive,inactive,43.6 µM (active)
Cc1ccccc1OP(=O)(Oc1ccccc1C)Oc1ccccc1C,inactive,inactive,inactive,–,inactive,inactive,inactive,inactive,–,inactive,–
[Cl-].[Cl-].[Sn+2],inactive,inactive,inactive,–,inactive,inactive,inactive,inactive,inactive,–,–
O=C(Cl)c1ccccc1F,inactive,inactive,inactive,-0.0017% (inactive),–,–,inactive,–,inactive,inactive,–
O=NN(CCO)CCO,inactive,inactive,–,7.2% (inactive),inactive,inactive,inactive,inactive,–,inactive,–
S=C=NCCc1ccccc1,43.7 µM (active),43.7 µM (active),–,–,43.7 µM (active),–,inactive,–,–,–,49.1 µM (active)
